The results in this text go back to publication PMC11006913.

For the first test, the target named is HOXC10 (Homo sapiens, UniProt Q9NYD6 254-340, K271E). The test can be described thus: PBM; 200 nM protein, PBS. To be noted: dsDNA, one strand shown.
Sequence of HOXC10 (Q9NYD6 254-340 K271E): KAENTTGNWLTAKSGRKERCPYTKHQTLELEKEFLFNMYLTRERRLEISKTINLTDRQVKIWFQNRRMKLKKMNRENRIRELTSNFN
Consider AACATAAA, for which the binding signal is 11.3 upbm affinity estimate (log intensity, higher = more binding, comparable within an allelic series). As to GCAGTAAA, the binding signal is 11.1 upbm affinity estimate (log intensity, higher = more binding, comparable within an allelic series). Consider ACATAAAT, for which the binding signal was 11.3 upbm affinity estimate (log intensity, higher = more binding, comparable within an allelic series). On the same count and under the same terms, as for CATAAATG, the figure is 11.2 upbm affinity estimate (log intensity, higher = more binding, comparable within an allelic series). Same read-out and setting: as for CACATAAA, the figure is 11.3 upbm affinity estimate (log intensity, higher = more binding, comparable within an allelic series).

A further test deals with MSX2 (Homo sapiens, UniProt P35548 130-214). The test can be described thus: PBM; 200 nM protein, PBS. The following applies: dsDNA, one strand shown.
Sequence of MSX2 (Homo sapiens, UniProt P35548 130-214) (P35548 130-214): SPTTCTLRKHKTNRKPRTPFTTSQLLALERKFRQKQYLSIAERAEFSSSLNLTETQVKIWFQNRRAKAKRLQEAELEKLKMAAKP
As for GTCATCTA, the binding signal was 10.5 upbm affinity estimate (log intensity, higher = more binding, comparable within an allelic series). On the same count and under the same terms, to ATCAAAAT belongs 11.2 upbm affinity estimate (log intensity, higher = more binding, comparable within an allelic series); to ACATGTTA, 10.7 upbm affinity estimate (log intensity, higher = more binding, comparable within an allelic series); to ATTTTTGG, 10.7 upbm affinity estimate (log intensity, higher = more binding, comparable within an allelic series). The same measure, in the same setting: as for GACCATTA, the figure is 11.8 upbm affinity estimate (log intensity, higher = more binding, comparable within an allelic series); as for TCAACTAA, 11.2 upbm affinity estimate (log intensity, higher = more binding, comparable within an allelic series). As to CAAATTCA, the binding signal is 10.9 upbm affinity estimate (log intensity, higher = more binding, comparable within an allelic series). Regarding ATCATCGG, the binding signal is 10.9 upbm affinity estimate (log intensity, higher = more binding, comparable within an allelic series).

For CAAATAAG, the binding signal was 11.1 upbm affinity estimate (log intensity, higher = more binding, comparable within an allelic series). Take ATTTGTCC: the binding signal is 11.1 upbm affinity estimate (log intensity, higher = more binding, comparable within an allelic series). On to AAGCAAAT, for which the binding signal is 11.3 upbm affinity estimate (log intensity, higher = more binding, comparable within an allelic series). Consider AAAATCGT, for which the binding signal was 11 upbm affinity estimate (log intensity, higher = more binding, comparable within an allelic series).

For ATTGCCAC, the binding signal was 11 upbm affinity estimate (log intensity, higher = more binding, comparable within an allelic series). Still for that read-out and setting: to AAGAATCA belongs 10.8 upbm affinity estimate (log intensity, higher = more binding, comparable within an allelic series); to ACCGATAA, 11.2 upbm affinity estimate (log intensity, higher = more binding, comparable within an allelic series). With ATTACTTC, the binding signal was 11.6 upbm affinity estimate (log intensity, higher = more binding, comparable within an allelic series). Same read-out and setting: as for GGAAATAA, the figure is 11.7 upbm affinity estimate (log intensity, higher = more binding, comparable within an allelic series); as for ATCAATCC, 11.1 upbm affinity estimate (log intensity, higher = more binding, comparable within an allelic series); as for AAACGATC, 10.9 upbm affinity estimate (log intensity, higher = more binding, comparable within an allelic series).

In the case of ATTTCTAA, the binding signal was 11.2 upbm affinity estimate (log intensity, higher = more binding, comparable within an allelic series). AATCAGGC: the binding signal was 11.4 upbm affinity estimate (log intensity, higher = more binding, comparable within an allelic series). On the same count and under the same terms, as for CTCAATCC, the figure is 10.8 upbm affinity estimate (log intensity, higher = more binding, comparable within an allelic series); as for ACAGATTG, 10.8 upbm affinity estimate (log intensity, higher = more binding, comparable within an allelic series); as for AATCGCAT, 10.9 upbm affinity estimate (log intensity, higher = more binding, comparable within an allelic series). For the sequence AGTCCTAA, the binding signal was 11.4 upbm affinity estimate (log intensity, higher = more binding, comparable within an allelic series). As for ACCTCAAT, the binding signal is 11 upbm affinity estimate (log intensity, higher = more binding, comparable within an allelic series). With ATAAATAC, the binding signal was 11.3 upbm affinity estimate (log intensity, higher = more binding, comparable within an allelic series). The same measure, in the same setting: to AAACGATG belongs 10.6 upbm affinity estimate (log intensity, higher = more binding, comparable within an allelic series); to GCGATATA, 10.6 upbm affinity estimate (log intensity, higher = more binding, comparable within an allelic series); to GAATAAAA, 11 upbm affinity estimate (log intensity, higher = more binding, comparable within an allelic series). Regarding CAATCCGA, the binding signal was 10.8 upbm affinity estimate (log intensity, higher = more binding, comparable within an allelic series).

With AACAAGAG, the binding signal is 10.3 upbm affinity estimate (log intensity, higher = more binding, comparable within an allelic series).

The target in another test is MSX2 (Homo sapiens, UniProt P35548 130-214, F161Y). The test can be described thus: PBM; 200 nM protein, PBS. The following applies: dsDNA, one strand shown.
Sequence of MSX2 (Homo sapiens, UniProt P35548 130-214, F161Y) (P35548 130-214 F161Y): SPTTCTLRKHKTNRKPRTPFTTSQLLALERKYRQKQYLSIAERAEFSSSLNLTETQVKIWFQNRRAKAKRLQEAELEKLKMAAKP
Regarding GTCATCTA, the binding signal is 10.4 upbm affinity estimate (log intensity, higher = more binding, comparable within an allelic series). The same measure, in the same setting: as for ATCAAAAT, the figure is 11.1 upbm affinity estimate (log intensity, higher = more binding, comparable within an allelic series); as for ATTTTTGG, 10.6 upbm affinity estimate (log intensity, higher = more binding, comparable within an allelic series). In the case of GACCATTA, the binding signal was 11.7 upbm affinity estimate (log intensity, higher = more binding, comparable within an allelic series). The same measure, in the same setting: to TCAACTAA belongs 11 upbm affinity estimate (log intensity, higher = more binding, comparable within an allelic series); to CAAATTCA, 10.7 upbm affinity estimate (log intensity, higher = more binding, comparable within an allelic series).

For ATCATCGG, the binding signal was 10.8 upbm affinity estimate (log intensity, higher = more binding, comparable within an allelic series). Still for that read-out and setting: to CAAATAAG belongs 10.9 upbm affinity estimate (log intensity, higher = more binding, comparable within an allelic series); to ATTTGTCC, 11 upbm affinity estimate (log intensity, higher = more binding, comparable within an allelic series); to AAGCAAAT, 11.1 upbm affinity estimate (log intensity, higher = more binding, comparable within an allelic series).

Consider AAAATCGT, for which the binding signal is 10.9 upbm affinity estimate (log intensity, higher = more binding, comparable within an allelic series). ATTGCCAC: the binding signal was 11 upbm affinity estimate (log intensity, higher = more binding, comparable within an allelic series). Same read-out and setting: as for AAGAATCA, the figure is 10.6 upbm affinity estimate (log intensity, higher = more binding, comparable within an allelic series). The same measure, in the same setting: as for ACCGATAA, the figure is 11.1 upbm affinity estimate (log intensity, higher = more binding, comparable within an allelic series); as for ATTACTTC, 11.5 upbm affinity estimate (log intensity, higher = more binding, comparable within an allelic series). Still for that read-out and setting: to GGAAATAA belongs 11.4 upbm affinity estimate (log intensity, higher = more binding, comparable within an allelic series). As for ATCAATCC, the binding signal is 11.1 upbm affinity estimate (log intensity, higher = more binding, comparable within an allelic series). On to AAACGATC, for which the binding signal was 10.8 upbm affinity estimate (log intensity, higher = more binding, comparable within an allelic series). On the same count and under the same terms, as for ATTTCTAA, the figure is 11 upbm affinity estimate (log intensity, higher = more binding, comparable within an allelic series); as for AATCAGGC, 11.2 upbm affinity estimate (log intensity, higher = more binding, comparable within an allelic series); as for CTCAATCC, 10.7 upbm affinity estimate (log intensity, higher = more binding, comparable within an allelic series).

In the case of ACAGATTG, the binding signal was 10.8 upbm affinity estimate (log intensity, higher = more binding, comparable within an allelic series). On the same count and under the same terms, to AATCGCAT belongs 10.8 upbm affinity estimate (log intensity, higher = more binding, comparable within an allelic series). Consider AGTCCTAA, for which the binding signal is 11.2 upbm affinity estimate (log intensity, higher = more binding, comparable within an allelic series).

For ACCTCAAT, the binding signal is 10.9 upbm affinity estimate (log intensity, higher = more binding, comparable within an allelic series). On the same count and under the same terms, to ATAAATAC belongs 11.3 upbm affinity estimate (log intensity, higher = more binding, comparable within an allelic series).

As to GCGATATA, the binding signal was 10.5 upbm affinity estimate (log intensity, higher = more binding, comparable within an allelic series). Still for that read-out and setting: as for GAATAAAA, the figure is 10.9 upbm affinity estimate (log intensity, higher = more binding, comparable within an allelic series); as for CAATCCGA, 10.8 upbm affinity estimate (log intensity, higher = more binding, comparable within an allelic series).
